This is an account of results in PubChem BioAssay AID720518 (National Center for Advancing Translational Sciences (NCATS), 2013).

Molecules are shown by their SMILES. Results filed as inconclusive are left out. The source made the active and inactive calls. Calls follow the shape of the full dose curve.
Potency is read from the fitted curve at half-maximal effect.

The test can be described thus: qHTS for Inhibitors of Cell Surface uPA Generation: Wild-type Protective Antigen (WT-PrAg) Counterscreen for Cherry-picked Compounds. As to activity (protection): 0% is about no effect. As to conditions: cells, WT protective antigen toxicity counterscreen; series mostly up to 115 µM; activity (protection): at the top concentration. Background: qHTS replaces the single test concentration by a dilution series.
Regarding `COc1ccc(C(=O)NC(=S)Nc2ccc(NC(=O)c3ccco3)cc2)cc1[N+](=O)[O-]`, the “activity (protection)” value was -0.262% (inactive). Take `CCCCNC(=O)C1CCN(S(=O)(=O)c2c(C)noc2/C=C\c2ccc(OC)cc2)CC1`: the “activity (protection)” value is -1.14% (inactive).

`Cc1cc(C)n(-c2cc(C(=O)O)cc(C(=O)O)c2)n1`: the “activity (protection)” value was -0.913% (inactive). As to `COc1cc(/C=N/NC(=O)Cc2csc(C)n2)ccc1OCC(C)C`, the “activity (protection)” value was -0.127% (inactive). On to `CCOc1ccccc1N(CC(=O)Nc1ccc(OC)cc1)S(=O)(=O)c1ccccc1`, for which the “activity (protection)” value was 0.0168% (inactive).

Consider `O=C(COC(=O)c1cccc([N+](=O)[O-])c1)NNC(=O)c1cccs1`, for which the “activity (protection)” value is 0.0086% (inactive). Consider `CC(=O)c1ccc(OCCCCOc2ccc(C(C)=O)cc2)cc1`, for which the “activity (protection)” value was -0.376% (inactive). Regarding `O=C(CSc1ccc([N+](=O)[O-])cn1)Nc1nccs1`, the “activity (protection)” value was -0.805% (inactive).

With `COc1ccc2c(ccn2S(=O)(=O)c2ccccc2)c1`, the “activity (protection)” value was -2.44% (inactive). For `CC1CC(=O)Nc2ccccc2N1C(=O)Cn1cnc2ccc(Br)cc2c1=O` (stereo not given), the “activity (protection)” value is 0.168% (inactive). On to `Cc1ccc(-n2cccc2C(=O)NS(=O)(=O)c2ccc(C)cc2)cc1`, for which the “activity (protection)” value is -0.321% (inactive). As for `Cc1ccc(NC(=O)CS(=O)Cc2nc(-c3ccc(C)cc3)oc2C)cc1` (stereo not given), the “activity (protection)” value is -1.52% (inactive). For the compound `COc1ccccc1-c1ccc(SCC(=O)NCCc2ccccc2)nn1`, the “activity (protection)” value was -1.14% (inactive).

On to `O=C(COc1ccccc1F)NCC(c1ccc(F)cc1)N1CCOCC1` (stereo not given), for which the “activity (protection)” value was -0.0642% (inactive). Regarding `CC1=C(C(=O)OCc2ccccc2)C(c2cccc([N+](=O)[O-])c2)NC(=O)N1` (stereo not given), the “activity (protection)” value is -1.14% (inactive). Take `CCOc1cc(C(=S)N2CCOCC2)ccc1OC(=O)c1cccc(C)c1`: the “activity (protection)” value was -2.03% (inactive).

Take `CCn1nc(NS(=O)(=O)c2ccccc2)c2cc3cc(C)ccc3nc21`: the “activity (protection)” value is -1.97% (inactive). As to `N#Cc1cccc(NC(=O)Cn2cnc(S(=O)(=O)N3CCOCC3)c2)c1`, the “activity (protection)” value was -0.557% (inactive).

As for `Cc1ccc(C(CC(=O)N2CCCC2)c2ccccc2)c(O)c1` (stereo not given), the “activity (protection)” value is -0.548% (inactive). With `CCOc1cc(N2CCOCC2)c(OCC)cc1NC(=O)c1[nH]c(C)c(C(C)=O)c1C`, the “activity (protection)” value is -1.39% (inactive). Consider `O=C(/C=C/c1cccc(Oc2ccccc2)c1)N1CCOCC1`, for which the “activity (protection)” value is 0.547% (inactive).

Take `Cc1cccc(C(=O)NCC(=O)OCC(=O)NC2CCCCCCC2)c1`: the “activity (protection)” value is 0.954% (inactive). `COc1ccc(C(=O)CC(=O)C(=O)Nc2ccccc2)cc1`: the “activity (protection)” value is -2.05% (inactive). Consider `CCOc1ccccc1CN1CCCC(CNS(=O)(=O)c2ccc(OC)cc2)C1` (stereo not given), for which the “activity (protection)” value was -1.27% (inactive). `O=S(=O)(/N=C(/c1ccccc1)N1CCOCC1)c1ccc(F)cc1F`: the “activity (protection)” value is 0.385% (inactive). Same read-out and setting: the same measure for `O=C(CSC1=NS(=O)(=O)c2ccccc2N1)Nc1nccs1`: 0.09% (inactive); for `CCCCNc1c(-c2ccc(-c3cccc(Cl)c3)cc2)nc2ccccn12`: -2.18% (inactive); for `CC(C)Cn1cnc2c1c(=O)[nH]c(=O)n2Cc1ccccc1`: 0.91% (inactive). On the same count and under the same terms, the same measure for `Cc1[nH]c(=O)[nH]c(=O)c1S(=O)(=O)N1CCCc2ccccc21`: -1.05% (inactive). As for `S=C(Nc1ccccc1Cl)N1CCCC(c2ccccc2)=N1`, the Potency was 16.5 µM (active).

Consider `CCOc1cc(/C=N/Nc2cc(C)nc3ccc(C)cc23)ccc1O`, for which the “activity (protection)” value is -0.441% (inactive). `COc1cc(/C=N/NC(=O)c2cc(-c3ccco3)nc3ccccc23)cc(OC)c1O`: the “activity (protection)” value was -2.04% (inactive). As to `OC(COc1ccc(Br)cc1)CN1CCN(c2ccccc2)CC1` (stereo not given), the “activity (protection)” value was -0.779% (inactive). The same measure, in the same setting: to `CCCCn1c(=NC(=O)c2ccco2)c(C(=O)OCC)cc2c(=O)n3cccc(C)c3nc21` belongs 0.971% (inactive); to `O=C(CSc1nncs1)NC(=O)NCc1ccco1`, -1.16% (inactive). `COCCn1nnnc1C(C(C)C)N1CCCC(C)C1` (stereo not given): the “activity (protection)” value was 1.85% (inactive). As to `CCN(CC(=O)Nc1c(F)cccc1F)C(=O)c1ccc(-c2ccc(C(C)=O)cc2)o1`, the “activity (protection)” value is -1.23% (inactive). Turning to `CC(C)(C)OC(=O)C[C@@H]1C/C=C\C[C@@H](CC(=O)N(CCO)Cc2ccccc2)C(=O)N[C@H](Cc2c[nH]c3ccccc23)COC1=O`, the “activity (protection)” value is -2.13% (inactive). As for `CCOc1ccc(C2(C)CC(=O)N(C)C2=O)cc1` (stereo not given), the “activity (protection)” value is -1.37% (inactive). In the case of `CCCc1nn2c(=O)cc(CSCC(=O)Nc3ccccc3)nc2s1`, the “activity (protection)” value is 1.46% (inactive).
